The campaign covered roughly 39,000 compounds. About 3,300 (8.5%) were called active. Many of the other results were omitted from the sample, so actives are more common in it than they were.
System: HepG2
Assay: cytotoxicity call (relative viability < 0.9)
Conditions: 10 µM

Question: For `COc1cccc(C#Cc2ccc3c(c2)O[C@@H](CN(C)C(=O)c2ccccn2)[C@@H](C)CN([C@@H](C)CO)S3(=O)=O)c1`, which cytotoxicity call is on record?
Answer: inactive

Question: How did the cytotoxicity call turn out when `O=C1CCNc2cc3ccccc3cc21` was run?
Answer: active

Question: Which cytotoxicity call does the source give for `C[C@@H](CO)N1CC[C@H](CN(C)Cc2ccc(Oc3ccccc3)cc2)Oc2c(NC(=O)c3ccncc3)cccc2C1=O` here?
Answer: inactive

Question: For `C[C@@H]1CN([C@H](C)CO)C(=O)c2cc(NC(=O)Nc3cccc4ccccc34)ccc2O[C@@H]1CN(C)Cc1ccc(C(F)(F)F)cc1`, which cytotoxicity call is on record?
Answer: inactive

Question: For `COc1ccc([Si](C)(C)[C@H]2[C@H](CCn3cc(CCO)nn3)O[C@@]3(C(=O)N(C)c4ccccc43)[C@@H]2C)cc1`, which cytotoxicity call is on record?
Answer: inactive

Question: For `C[C@H](CO)N1C[C@H](C)[C@H](CN(C)C(=O)Nc2cccc(F)c2)OCc2ccccc2-c2ccccc2C1=O`, which cytotoxicity call is on record?
Answer: inactive

Question: How did the cytotoxicity call turn out when `Cc1ccc(S(=O)(=O)N(C)C[C@H]2Oc3cc(C#Cc4ccncc4)ccc3S(=O)(=O)N([C@@H](C)CO)C[C@H]2C)cc1` was run?
Answer: active

Question: For `C[C@H](CO)N1C[C@H](C)[C@H](CN(C)CC2CCCCC2)OCCCC[C@H](C)Oc2ccc(NC(=O)Nc3cccc4ccccc34)cc2C1=O`, which cytotoxicity call is on record?
Answer: active

Question: For `C=C1CCC=C(C)CCC2C1CC2(C)C.O` (single isomer, unassigned; (-)) [(-)E-CARYOPHYLLENE hydrate ], which cytotoxicity call is on record?
Answer: inactive

Question: With `C[C@@H]1CN([C@@H](C)CO)C(=O)c2cc(NS(=O)(=O)c3cn(C)cn3)ccc2O[C@@H]1CN(C)Cc1ccc(C(=O)Nc2ccccc2N)cc1` as the compound, how does the cytotoxicity call read?
Answer: inactive

Question: How did the cytotoxicity call turn out when `O=C(O)CN(CCN(CC(=O)O)CC(=O)O)CC(=O)O.[Na+].[Na+]` was run?
Answer: inactive

Question: How did the cytotoxicity call turn out when `C[C@@H]1CCCCO[C@@H](CN(C)C(=O)NC2CCCCC2)[C@H](C)CN([C@H](C)CO)C(=O)c2cc(NC(=O)Nc3ccc4c(c3)OCO4)ccc2O1` was run?
Answer: inactive

Question: For `CC(C)NC(=O)N(C)C[C@H]1Oc2ccc(NS(=O)(=O)c3ccc(F)cc3)cc2C(=O)N([C@@H](C)CO)C[C@H]1C`, which cytotoxicity call is on record?
Answer: inactive

Question: With `CC(/C=C/C(=O)NO)=C\c1ccccc1OCc1cn(CC[C@@H]2OC(=O)[C@H](Cc3ccccc3)N3CC4=C[C@@H](C5CC5)n5c(=O)n(C)c(=O)n5[C@H]4[C@H]23)nn1` as the compound, how does the cytotoxicity call read?
Answer: inactive

Question: Which cytotoxicity call does the source give for `COc1ccc(CN(C)C[C@H]2Oc3ccc(NC(=O)Nc4cccc5ccccc45)cc3C(=O)N([C@H](C)CO)C[C@H]2C)cc1` here?
Answer: inactive

Question: For `C[C@@H]1CN([C@@H](C)CO)S(=O)(=O)c2ccc(C#Cc3ccc(F)cc3)cc2O[C@@H]1CN(C)S(=O)(=O)c1ccc(F)cc1`, which cytotoxicity call is on record?
Answer: inactive

Question: With `NC1=NCCN1CC(=O)O` as the compound, how does the cytotoxicity call read?
Answer: active

Question: `COc1ccccc1CNC(=O)C[C@H]1C[C@H]2c3cc(NS(=O)(=O)c4ccc(F)cc4)ccc3O[C@H]2[C@@H](CO)O1` was tested. Which cytotoxicity call did it give?
Answer: inactive

Question: For `COc1ccc(S(=O)(=O)Nc2ccc3c(c2)C(=O)N([C@@H](C)CO)C[C@@H](C)[C@H](CN(C)Cc2ccc(C(F)(F)F)cc2)OCCCC[C@H](C)O3)cc1`, which cytotoxicity call is on record?
Answer: active

Question: How did the cytotoxicity call turn out when `C[C@H](CO)N1C[C@H](C)[C@@H](CN(C)Cc2ccc3c(c2)OCO3)OCCCC[C@H](C)Oc2ccc(NS(=O)(=O)c3ccccc3)cc2C1=O` was run?
Answer: inactive

Question: `CC(NCCC(c1ccccc1)c1ccccc1)c1ccccc1.Cl` (stereo not given) was tested. Which cytotoxicity call did it give?
Answer: active

Question: `CC(C)NC(=O)N(C)C[C@H]1Oc2cc(C#Cc3ccccn3)ccc2S(=O)(=O)N([C@H](C)CO)C[C@@H]1C` was tested. Which cytotoxicity call did it give?
Answer: inactive

Question: How did the cytotoxicity call turn out when `Cc1cc(C(=O)Nc2cccc3c2O[C@@H](CN(C)Cc2ccc(Oc4ccccc4)cc2)[C@@H](C)CN([C@@H](C)CO)C3=O)n(C)n1` was run?
Answer: inactive

Question: With `COc1ccc2c(c1)OCC(Cc1ccc(O)c(OC)c1)C2=O` (stereo not given) as the compound, how does the cytotoxicity call read?
Answer: inactive

Question: How did the cytotoxicity call turn out when `CN1C(=O)[C@@H]2CN(c3ncccn3)C[C@@H]2C12CCN(S(C)(=O)=O)CC2` was run?
Answer: inactive

Question: How did the cytotoxicity call turn out when `COc1ccc(S(=O)(=O)Nc2ccc3c(c2)C(=O)N([C@@H](C)CO)C[C@H](C)[C@H](CN(C)C(=O)Nc2ccc(C(F)(F)F)cc2)OCCCC[C@@H](C)O3)cc1` was run?
Answer: inactive

Question: Which cytotoxicity call does the source give for `O=C(C[C@H]1CC[C@H]2[C@@H](COC[C@H](O)CN2C(=O)Nc2ccc(Cl)c(Cl)c2)O1)NCc1ccc(Cl)c(Cl)c1` here?
Answer: inactive

Question: How did the cytotoxicity call turn out when `C[C@@H]1CN([C@@H](C)CO)C(=O)CCCn2nncc2CO[C@H]1CN(C)C(=O)Nc1ccc(C(F)(F)F)cc1` was run?
Answer: inactive

Question: For `CC(C)(C)[S@@+]([O-])N1Cc2cc(C(=O)NCc3ccc4c(c3)OCO4)nc(-c3ccc(-c4ccccc4)cc3)c2[C@H]1CCO`, which cytotoxicity call is on record?
Answer: inactive

Question: Which cytotoxicity call does the source give for `O=C(C[C@@H]1C[C@@H]2c3cc(NC(=O)c4ccc5c(c4)OCO5)ccc3O[C@@H]2[C@H](CO)O1)NCCc1ccccc1` here?
Answer: active

Question: With `C[C@H]1CN([C@@H](C)CO)C(=O)Cc2cc(NC(=O)Nc3ccccc3)ccc2O[C@@H]1CN(C)Cc1ccc(Cl)c(Cl)c1` as the compound, how does the cytotoxicity call read?
Answer: active

Question: With `Cc1c(CN2CCN(C(=O)[C@H](C)O)CC2)sc2c(N3CCOCC3)nc(-c3cnc(N)nc3)nc12` as the compound, how does the cytotoxicity call read?
Answer: active

Question: With `NCC[S@@](=O)c1c(-c2ccc(F)cc2)[nH]c2ccccc12` as the compound, how does the cytotoxicity call read?
Answer: inactive

Question: For `COc1ccc(S(=O)(=O)N(C)C[C@@H]2Oc3cc(-c4ccccc4OC)ccc3S(=O)(=O)N([C@H](C)CO)C[C@H]2C)cc1`, which cytotoxicity call is on record?
Answer: inactive

Question: `C[C@H](CO)N1C[C@H](C)[C@H](CN(C)Cc2ccc(-c3ccccc3)cc2)Oc2ccc(NC(=O)Cn3cnnn3)cc2C1=O` was tested. Which cytotoxicity call did it give?
Answer: inactive

Question: For `C[C@@H]1CN([C@H](C)CO)C(=O)Cc2cc(NS(=O)(=O)c3cccs3)ccc2O[C@H]1CN(C)CC1CC1`, which cytotoxicity call is on record?
Answer: inactive

Question: For `Cc1ccc(S(=O)(=O)N(C)C[C@@H]2Oc3c(NS(=O)(=O)c4cn(C)cn4)cccc3C(=O)N([C@@H](C)CO)C[C@@H]2C)cc1`, which cytotoxicity call is on record?
Answer: inactive

Question: Which cytotoxicity call does the source give for `C[C@H]1CN([C@@H](C)CO)C(=O)c2cccc(NS(C)(=O)=O)c2O[C@H]1CN(C)S(=O)(=O)c1cccs1` here?
Answer: inactive

Question: For `O=C(C[C@@H]1C[C@H]2c3cc(NS(=O)(=O)c4ccc(F)cc4)ccc3O[C@H]2[C@@H](CO)O1)NCc1ccc(Oc2ccccc2)cc1`, which cytotoxicity call is on record?
Answer: active

Question: With `Cc1noc(C)c1NC(=O)Nc1ccc2c(c1)C(=O)N([C@H](C)CO)C[C@H](C)[C@H](CN(C)Cc1ccccc1)OCCCC[C@H](C)O2` as the compound, how does the cytotoxicity call read?
Answer: inactive

Reference: the antibiotic and cytotoxicity screens of Wong et al. (2023)
